± gives the standard deviation of the averaged measurements. The full ranking holds about 25,000 sequences; the median of “ln(normalized median fluorescence intensity)” is about 8.6, and the highest 2% start at about 10. This is one part of a sample in which the highest values are shown more often than they occur.
tested on: PfAP2-EXP AP2 domain (GST-tagged); test: gcPBM binding intensity (ln(normalized median fluorescence intensity)); higher = stronger DNA binding
Outline: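 In this array assay, P. falciparum DNA-binding domains with a GST tag, expressed in E. coli, were applied for 1 h to primer-extended double-stranded 36-bp intergenic genomic probes and negative controls on an Agilent 4 × 180k array. Bound protein was visualised with Alexa488 anti-GST antibody at 488 nm. Binding intensity is the highest Masliner-normalised natural-log median intensity across replicate spots of either probe orientation.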

Sequence	gcPBM binding intensity (ln)
TATATATAAAGGTGTACACATATATATATATCTGTA [CACACA_site5311]	8.45 ± 0.17
TTTCCTAGCACATGCACACAAAAAAAAAAAAAAAAA [CACACA_site1404]	8.35 ± 0.35
TATATAAACCCGTACACACACATATATGTATATATA [CACACA_site3507]	8.91 ± 0.25
TATATAAATATACACCCACACACATATATATATATA [CACACA_site9247]	10.2 ± 0.26
ATATATATATATATATGTACATATGTTAGGATCAAA [XGTACX_site8626]	10.2 ± 0.33
TCATTCCATACTTTAACACACAAATATATTTAATCC [CACACA_site145]	8.76 ± 0.53
CACAAGAAAATTCACACACACACATATATATATATA [CACACA_site3880]	10.1 ± 0.27
TCCTTGCATTTTAAAACACACAAAAATTAATTGTTA [CACACA_site7152]	8.55 ± 0.32
TTAAAAGAAAATAGGTGTACACATAATATATACATA [XGTACX_site7697]	8.92 ± 0.057
AGAAAAGAGAGAAAAACATGCACATGATATTATAAA [TGCATGCA_site120]	8.62 ± 0.53
TTATACTAAATGAACACACACACATATATATATATA [CACACA_site99]	10 ± 0.5
TAATTTTTTTTAATAACACACATATATATATATATA [CACACA_site813]	10.47 ± 0.042
CTAACAACCAAACGCACACACACAAAAAAAAAAATA [CACACA_site400]	8.48 ± 0.42
AATATGATATATATATGTACATATATATAATATAAT [XGTACX_site3072]	8.52 ± 0.41
TATATATATATATATAGTACATATTTATATATGAAA [XGTACX_site8488]	10.1 ± 0.36
AGAATCACCAAATATGTACACACCTTAACATGTTTA [CACACA_site2068]	9.01 ± 0.46
TCATATGTTAAATGATGTACATTTAATATAAATAAA [XGTACX_site900]	8.38 ± 0.15
AATAAATAAATAAGTACACACATATATATATATATA [CACACA_site284]	10.2 ± 0.6
TAACTAAGGAATAATACACACAGAAATATAGATTTA [CACACA_site6293]	8.41 ± 0.42
TACAGACATACATACACACATACATACAGACATACA [CACACA_site1941]	8.66 ± 0.26
TTTATTTAAAAAATAAAAAAAAAAAAAAAAAAAAAA [CACACA_negctrl_site1670]	7.82 ± 0.38
TTTATATTCTTAAGTGTGCACTATATATATATATAT [GTGCAC_site9719]	10.38 ± 0.049
TATGTATAAAAATAATGTACAAAATATATTATATGT [XGTACX_site2794]	8.69 ± 0.33
ATATATATATATGTGTGTACTTAAAAATATAATGCA [XGTACX_site7753]	10.2 ± 0.14

Sequence	gcPBM binding intensity (ln)
TAATAATAGTAAATATGTACATATATATATATATAG [XGTACX_site4602]	8.73 ± 0.3
ATTCGTCACATTTTTTGATATATATATATATATATA [CACACA_negctrl_site1785]	10.4 ± 0.4
AAATATATAATACATATGTAATATGCATATATATAT [GTGCAC_negctrl_site450]	9.72 ± 0.16
TACAGATATAAACACACACACATATATATATATATA [CACACA_site4846]	10.2 ± 0.48
CTTCCTTAGGAATGTACACACATATATAATATGTTG [CACACA_site461]	8.53 ± 0.4
ATATATATATATATATGTACATATATATACATATAT [XGTACX_site6987]	10.1 ± 0.43
TACAATTGTAAAGGCGCACACATATATATATATATA [CACACA_site1392]	10.3 ± 0.59
ATATTAAACAAACACACACACATATATATATATATA [CACACA_site3383]	10.2 ± 0.26
CATATTTTATTATATACATGCAATTTTAATATATAT [TGCATGCA_site544]	8.59 ± 0.25
ATTTCCTGGCTACTGTGTACTGACCTCCAGACTGCT [XGTACX_site2005]	8.81 ± 0.55
TATAATATATTTATATGTACTTATTTATTTATATAT [XGTACX_site6519]	8.39 ± 0.34
AGTATATAAAATACTGTATCGATGGGGGAGGGCGCA [CACACA_negctrl_site1612]	9.97 ± 0.23
ATATATATATATAACACACGCAAAAAAATTAAATAA [CACACA_site1400]	9.96 ± 0.11
TATTCCTTCTACAATTAAATAATTATAATAAATATA [GTGCAC_negctrl_site26]	8.46 ± 0.46
TATAAACATAAATATACACACAAACATATATGTATT [CACACA_site8324]	8.51 ± 0.42
TAAAAAATATACATTCGTACATATATATTATATATA [XGTACX_site7918]	8.12 ± 0.25
TGTGTATATTATATGTGTACATATCAATGTTTATAT [XGTACX_site1885]	8.61 ± 0.26
ATAAATAAATAAAAGCGTACATATATATAAAATATA [XGTACX_site8107]	8.63 ± 0.27
GTACCTATTTCATACACACACACACGCAAACAAACA [CACACA_site6590]	9.01 ± 0.34
AGTATACATATATATACACACACATATATATATATA [CACACA_site7883]	9.98 ± 0.62
CTTAAGTAAAATTAAAGTACATGGACAAAAAATATA [XGTACX_site7900]	8.87 ± 0.28
TAGTTGTGAGTTACATGTACATGTATTTATTTTTTA [XGTACX_site7088]	8.88 ± 0.47
TTTTTTTATTAATGTAGTACAATATAATGTTATATT [XGTACX_site2295]	8.54 ± 0.29
TTGCCTTAAAAAGGAACACACATGCTTTTTTTAGTT [CACACA_site938]	8.37 ± 0.45

Sequence	gcPBM binding intensity (ln)
TATATTAATAATAAGTGTACATATATATATATTTTT [XGTACX_site288]	8.36 ± 0.3
TTTATAAAAATGAACACACACATATATATATATATA [CACACA_site3493]	10.4 ± 0.3
AATATATATATTAAATGTACATTACATAATTATATA [XGTACX_site3450]	8.54 ± 0.43
ATATAGTAAAATTATACACACATGAATTTTCCCATG [CACACA_site1770]	8.48 ± 0.49
TACATAAAATATATCACACATATAATATATATATAT [CACACA_site5834]	9.54 ± 0.16
TTTTTTTTGTAGAATTGTACTTATAAAATATATATA [XGTACX_site2116]	8.19 ± 0.34
TTTTTTTTTTTTTTTTTTTTTTTATGTTCTTAAAAA [GTGCAC_negctrl_site62]	8.02 ± 0.67
GATATTACGTGTTTGGTATTTTTTGATGTTAATAGG [CACACA_negctrl_site105]	8.8 ± 0.52
ATACATATATAAATACGTACATATATAATTATATAT [XGTACX_site8178]	8.55 ± 0.3
ATTTTGTTATTATATATATATATATATATATATATA [XGTACX_negctrl_site590]	10.3 ± 0.57
TATTGCCCGAAACACACACACATATATATATATATA [CACACA_site2491]	10.3 ± 0.2
AAATTATTATGAAATGGAAAATGCATAAATTGTTTT [XGTACX_negctrl_site206]	8.63 ± 0.48
TTATAATATAAAAATAAATAAATAAATAAATAAATA [CACACA_negctrl_site1587]	8.55 ± 0.11
TTTTCCTTATATTATGCATGCAGGGTTTGACATTAT [TGCATGCA_site826]	10.3 ± 0.34
ATTATATATATATATAAACACACATAAATATAAATA [CACACA_site8291]	8.56 ± 0.38
TTTTAAACAGGACACACACACATATAGATTTATATA [CACACA_site6560]	8.69 ± 0.4
TTTCTTTTACATATTTGTACATATATAAATTTATAT [XGTACX_site1787]	8.91 ± 0.35
ACTTTACGAATTAAGAGTACTTATTTAAGGAACACT [XGTACX_site7919]	8.52 ± 0.37
TATAAAAAAAAAAAATATATATATATATAAATATAA [TGCATGCA_negctrl_site367]	8.2 ± 0.31
TTATATCTTATAAAATGTACATAAAATATATAATAT [XGTACX_site7647]	8.52 ± 0.26
TTTTATATATTATATACACACATATATATATATATA [CACACA_site2999]	10.2 ± 0.32
TATAATAAAATATTTTGTACGTATATTTTAATATTT [XGTACX_site2582]	8.32 ± 0.45
ATTATATATATAAAGTGTACAAAAAAAAAAAAAAAA [XGTACX_site3134]	8.46 ± 0.33
TATATATATTTATGTACACACATATATACCTTTCAT [CACACA_site5479]	8.74 ± 0.23

Sequence	gcPBM binding intensity (ln)
ATTTTATTTTCATATGAACACACATATATATATTAT [CACACA_site8741]	9.15 ± 0.47
TTTTAAAACAATGAGATTCCTTTCTTTTTTTCTTTT [CACACA_negctrl_site1320]	7.96 ± 0.59
ATATATATATATATATGTACATATATTTGTAATGTC [XGTACX_site8074]	10.2 ± 0.43
TTTTTTTTTTTTTTTTTTTTACGATATATTTTAAAA [XGTACX_negctrl_site401]	8.03 ± 0.67
ATATATATATATATATGTACTTATTTATTTTATATA [XGTACX_site8810]	10.2 ± 0.24
TTTTTTTTTTTTTTATGTACGAAAGAAAAGCACATA [XGTACX_site8261]	8.57 ± 0.27
AAATAATAAATTATAACACACATATATATATATATA [CACACA_site4045]	10 ± 0.47
ATATAAATGTATATGACACACATATATATATATATA [CACACA_site889]	9.91 ± 0.3
CATTCTACAATAAAAAGTACATATATATATTATATA [XGTACX_site921]	8.43 ± 0.34
ATATATATATATGTATGTACGTATGTATGTATGAAT [XGTACX_site4857]	9.91 ± 0.29
CATATACACGAACACACACACATATATATATATATA [CACACA_site4437]	10.3 ± 0.39
AATATATACATACATACATGCATACATATATATAAC [TGCATGCA_site371]	8.73 ± 0.23
TTCTGTCAATATGCTTGTACGAAATATTTCGTAATT [XGTACX_site3182]	8.87 ± 0.4
AATTGCATAATATATTCACACATTTTTAAGTGATAC [CACACA_site5679]	8.38 ± 0.35
ATTTTTTTATAAGAAAATTTCTAACGTTAAAAAAAA [CACACA_negctrl_site1367]	8.38 ± 0.59
TTAATATTAATTATATGTACATATAATATATATATA [XGTACX_site1757]	9.18 ± 0.13
GTAAGTTGTGCATTCACACACATATATATATATATA [CACACA_site3303]	10.2 ± 0.28
TATTTTAAAAAAAAAAGTACACATAATATATATAAC [XGTACX_site5416]	8.64 ± 0.26
TATATATATATATACACACACACAAAAAAAAAAAAA [CACACA_site1505]	10.2 ± 0.21
GTTTGATAACACCTACAAACTCTTTTTTTTTTTTTT [CACACA_negctrl_site1134]	8.41 ± 0.53
ATGCATATATTTATGTGTACATATATTTGTAGGGGG [XGTACX_site6063]	10.6 ± 0.19
CATATACATAAACACACACACACATAAATAAATATA [CACACA_site4864]	8.68 ± 0.54
TTTATTATCTTATTCACACACATATATAAATATGTA [CACACA_site7369]	8.58 ± 0.4
AAATATTACCATGTGAAAATTTTACTGCAACATGAA [TGCATGCA_negctrl_site609]	8.71 ± 0.38
